The campaign covered roughly 96,000 compounds. About 19,000 (20%) were called active.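 The calls were made as follows: active = blocking of liver enzyme CYP2C9 beyond about 50% at 5 µM (limit read from the data); inactive = the rest.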 Only a sample is shown.

The target of this test is Cytochrome P450 2C9 (Homo sapiens) (UniProt P11712). Kind of test: blockers of cytochrome P450 2C9 activity – biochemical, luminescence, ADME assay, primary screen (AID 777). The note with it: CYP2C9 Supersomes, luciferin-H conversion, at 5 µM, hits give high values.
Chain of Cytochrome P450 2C9 (Homo sapiens) (P11712 whole entry, looked up): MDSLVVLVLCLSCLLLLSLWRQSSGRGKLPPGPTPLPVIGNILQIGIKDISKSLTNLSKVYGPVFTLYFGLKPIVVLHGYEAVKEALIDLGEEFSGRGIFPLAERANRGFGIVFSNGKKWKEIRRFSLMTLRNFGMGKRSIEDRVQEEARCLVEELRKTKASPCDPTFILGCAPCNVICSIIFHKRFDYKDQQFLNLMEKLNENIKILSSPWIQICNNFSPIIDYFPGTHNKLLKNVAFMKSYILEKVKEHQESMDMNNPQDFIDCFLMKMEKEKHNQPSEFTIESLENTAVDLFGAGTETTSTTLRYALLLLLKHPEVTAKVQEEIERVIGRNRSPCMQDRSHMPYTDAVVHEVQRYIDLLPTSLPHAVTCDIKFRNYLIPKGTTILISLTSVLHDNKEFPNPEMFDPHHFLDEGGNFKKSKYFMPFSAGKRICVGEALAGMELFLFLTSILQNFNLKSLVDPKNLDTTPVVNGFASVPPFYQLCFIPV
With `COc1ccccc1-c1cc(C(=O)NCCCn2ccnc2)no1`, the inhibition was -25.8% (inactive).

On to `O=c1onc(-c2cccs2)n1Cc1ccccc1`, for which the inhibition was 4.9% (inactive).

Turning to `CC(=NCc1ccc2c(c1)OCO2)C1=C(O)c2ccccc2C1=O`, the inhibition is 28.1% (inactive).

For `CCOc1cccc(C(=O)Nc2cccnc2)c1`, the inhibition was 4.7% (inactive).

Take `O=C(CSc1nnc(-c2cccs2)n1-c1ccccc1)N1CCN(C(=O)c2ccco2)CC1`: the inhibition is 23.6% (inactive).

In the case of `CCN(CCCNC(=O)C1CCN(S(=O)(=O)c2cnc[nH]2)CC1)c1ccccc1`, the inhibition was 81.8% (active).

Consider `COC(=O)c1ccc(NCC(=O)c2ccccc2)cc1`, for which the inhibition is 48.7% (inactive).

Consider `COc1ccc(OC)c(CN2C(=O)CCC2(C)C(=O)NC2CCCCCC2)c1` (stereo not given), for which the inhibition is 30% (inactive).

With `COc1cccc(C(=O)Nc2ccc(NC(=O)c3ccco3)cn2)c1`, the inhibition is 23.4% (inactive).

Consider `CCOc1ncccc1C(=O)OCc1cn2cc(Cl)ccc2n1`, for which the inhibition is 45% (inactive).

As to `CCC12CN3CC(CC)(CN(C1)C31C(=O)N(C)c3ccc(C)cc31)C2=O` (stereo not given), the inhibition is 3.6% (inactive).

As for `Cc1ccc(NC(=O)c2ccc(CSc3ncnc4nc[nH]c34)cc2)c(C)c1`, the inhibition was -76.5% (inactive).

With `O=S(=O)(NCc1ccccc1Cl)c1cnc[nH]1`, the inhibition is 28.8% (inactive).

For `COc1cccc(C(CC(=O)NCCN2CCOCC2)NS(=O)(=O)c2ccc(C)cc2)c1OC` (stereo not given), the inhibition is -7.3% (inactive).

Turning to `Cc1cc(=O)oc(C)c1C(=O)N1CCCCC1`, the inhibition was 4.9% (inactive).

Regarding `CN(c1ccc(C(=O)NCc2ccccn2)cc1)S(C)(=O)=O`, the inhibition is -10.8% (inactive).

For the molecule `O=C(C(Cc1ccccc1)n1cccc1)N1CCN(C2CCCCC2)CC1` (stereo not given), the inhibition was 94% (active).

As to `Oc1ccc(-c2csc(Nc3cccnc3)n2)cc1`, the inhibition was 37.6% (inactive).

Turning to `COC(=O)CSc1nnc(-c2cccnc2)o1`, the inhibition was -12.9% (inactive).

In the case of `CCOC(=O)N1CCC(O)(c2cc(C)c(C)cc2C)CC1`, the inhibition is 67.1% (active).

With `CCC(C)(C(=O)NC1CCCCC1)N(C)C(=O)c1ccc2c(c1)OCO2` (stereo not given), the inhibition is -1.7% (inactive).

For the molecule `COc1ccccc1N=C1SC(C)CN1C(=O)C1CCC1` (stereo not given), the inhibition was -6.6% (inactive).

As for `Cn1c(=N)n(CC(O)c2ccccc2)c2ccccc21` (stereo not given), the inhibition is -27.2% (inactive).

With `Cc1cc(C)c(C#N)c(SCc2[nH]nc3c2C(c2ccccc2)C(C#N)=C(N)O3)n1` (stereo not given), the inhibition is 18.4% (inactive).

As to `Cn1c(SCC(=O)N2CCOCC2)nnc1-c1ccc(NC(=O)c2ccccc2F)cc1`, the inhibition is 13% (inactive).

Turning to `O=C(CNC(=O)OCc1ccccc1)Oc1cc2oc(=O)cc(-c3ccccc3)c2cc1Cl`, the inhibition was 75.7% (active).

Take `CN(C)c1ccc(-n2cccc2/C=C2/SC(=Nc3ccc(F)cc3)NC2=O)cc1`: the inhibition was 5.1% (inactive).

For `CSc1nsc(SC)c1NC(=O)OC1CCCCC1`, the inhibition was 21.9% (inactive).

As to `COc1ccc(-c2c3c(=O)n(C)c(=O)n(C)c3cn2NC(C)=O)cc1`, the inhibition is 1.5% (inactive).

Take `Cc1cc(C)n(-c2ccc(Cl)c(C(=O)O)n2)n1`: the inhibition was -21% (inactive).

Regarding `CCOC(=O)CCCNC(=O)CN1C(=O)NC(CCc2ccccc2)C1=O` (stereo not given), the inhibition was -3.9% (inactive).

`COc1ccc(CNC(=O)C2CCN(S(=O)(=O)N3CCOCC3)CC2)cc1`: the inhibition is -2.7% (inactive).

`Cc1ccc(-c2nnn(CC(=O)N(CCO)C(C(=O)NC(C)(C)C)c3ccncc3)n2)cc1` (stereo not given): the inhibition is 76.1% (active).

For `O=C(/C=C/c1cccs1)c1cc(Cl)ccc1OC(=O)N1CCOCC1`, the inhibition was 28.1% (inactive).

Regarding `O=C(NCCCN1CCN(C2CCCCC2)CC1)Nc1ccccc1C(F)(F)F`, the inhibition was 0.7% (inactive).

With `O=c1[nH]c2c(c(=O)n1Cc1ccccc1)CCC2`, the inhibition was -27.1% (inactive).

For the molecule `O=C(/C=C/Nc1ccccc1OC(F)(F)F)C(F)(F)F`, the inhibition was 5.5% (inactive).

`COc1cc(Cl)c(S(=O)(=O)N2CCN(Cc3ccc4c(c3)OCO4)CC2)cc1Cl`: the inhibition was 20.7% (inactive).

Consider `CCOC(=O)C1=C(O)CSC1=Nc1cccc(Cl)c1`, for which the inhibition is 9% (inactive).

`CCn1c(NCCc2ccc(OC)c(OC)c2)nc2c1c(=O)n(C)c(=O)n2C`: the inhibition is 12.4% (inactive).

`CCCOC(=O)Cc1c(O)c2ccccc2[nH]c1=O`: the inhibition is -19.5% (inactive).

With `COC(=O)c1ccccc1NC(=O)C1CCN(S(=O)(=O)c2cc(OC)ccc2OC)CC1`, the inhibition was 92.2% (active).

Consider `Cc1nn(Cc2ccc(C(=O)N3N=C(C(F)F)CC3(O)C(F)F)cc2)c(C)c1[N+](=O)[O-]` (stereo not given), for which the inhibition is 25.2% (inactive).

Turning to `Cc1cc(C(=O)O)c(S(C)(=O)=O)s1`, the inhibition was -5.1% (inactive).

For `CN=C1SC(CC(=O)Nc2ccc(C(=O)O)cc2)C(=O)N1C` (stereo not given), the inhibition is 8.3% (inactive).

As for `Cc1cc(N2CCN(S(=O)(=O)c3ccc(C)c(C)c3)CC2)c2ccccc2n1`, the inhibition was 89.9% (active).

`CCNC(=O)CN(c1ccc(C)cc1)S(=O)(=O)c1ccc(SC)cc1`: the inhibition was 26.9% (inactive).

For `CC(C)c1ccc(Nc2ncccc2C#N)cc1`, the inhibition is 3.6% (inactive).

Turning to `CCc1ccc(NC(=O)CS(=O)CC(=O)NCCCc2ccccc2)cc1` (stereo not given), the inhibition is 38.5% (inactive).

For the molecule `CC(=O)NC1CC2CCCC(C1)N2CC(=O)Nc1ccccc1` (stereo not given), the inhibition is 50.7% (active).

Turning to `COc1ccc(OC)c(C(=O)c2ccc(C(=O)O)cc2)c1`, the inhibition is 9.5% (inactive).

For `CS(=O)(=O)c1sc2nc(-c3ccccc3)cc(-c3ccccc3)c2c1N`, the inhibition is 19% (inactive).

As to `O=C(COC(=O)c1n[nH]c2ccccc12)NCc1ccccc1`, the inhibition is 41.3% (inactive).

For `CC(C)c1ccc(C(=O)NCCCc2ccccc2)cc1`, the inhibition was 37.2% (inactive).

In the case of `CCSC(C)CC1C/C(=N/O)c2c(C)noc2C1` (stereo not given), the inhibition was 61.3% (active).

Regarding `Cc1cccn2c(=O)c(/C=C(\C#N)S(=O)(=O)c3ccc(Cl)cc3)c(N3CCC(C(N)=O)CC3)nc12`, the inhibition is 96.9% (active).

As to `COC(=O)c1ccc(C2C(Oc3ccccc3C)C(=O)N2CCc2ccc(OC)c(OC)c2)cc1` (stereo not given), the inhibition is 54.9% (active).

Turning to `O=C(Cn1nnc2ccccc2c1=O)Nc1cc(C(F)(F)F)ccc1N1CCOCC1`, the inhibition is 60.7% (active).

`CCOC(=O)N1CCN(S(=O)(=O)c2cc3c(cc2C)NC(=O)CO3)CC1`: the inhibition was -21.5% (inactive).

Turning to `CS(=O)(=O)NCc1ccc(C(=O)NCc2ccccc2)cc1`, the inhibition was -6.7% (inactive).

Consider `O=C(NCCc1ccccn1)c1ccc(COc2ccccc2)o1`, for which the inhibition was 13.4% (inactive).

`CCN1CCN(Cc2nc3c(c(=O)n(C)c(=O)n3C)n2CC(=O)c2ccccc2)CC1`: the inhibition was 29.8% (inactive).

In the case of `O=C(NC1CCN(Cc2ccccc2)CC1)c1ccccc1F`, the inhibition is 7.8% (inactive).

On to `COCCCNC(=O)CCc1nc2cccnc2n1Cc1ccc(OC)cc1`, for which the inhibition was -1.2% (inactive).

Consider `Cc1ccc(C(=O)Nc2c(C#N)c(C)c(C)n2Cc2ccccc2)cc1`, for which the inhibition was 22.4% (inactive).

Consider `N=C(N)SCc1cccc2ccccc12`, for which the inhibition is -24.4% (inactive).

Consider `Cn1c(-c2ccco2)nc2cc3ccccc3cc21`, for which the inhibition is 26.1% (inactive).

With `O=C(c1cccc2ccccc12)N1CCN(c2ccccc2F)CC1`, the inhibition is -14.7% (inactive).

Consider `Cc1ccc(SC(=O)COc2ccc(C)c(C)c2)cc1`, for which the inhibition was 13.5% (inactive).

For the molecule `CC(C)c1ccc(OCC(O)Cn2cnc3ccccc32)cc1` (stereo not given), the inhibition is 8.1% (inactive).

With `CCOc1ccccc1Oc1cn[nH]c1-c1ccc(OC)cc1O`, the inhibition is 98.2% (active).

As to `CCC(=O)Nc1ccc(C(=O)CSc2nnc(CNc3ccc(Cl)cc3)o2)cc1OC`, the inhibition was -44.6% (inactive).

Consider `Cn1nc(-c2ccccc2)c(-c2nc(-c3ccc(Cl)cc3)no2)c1Cl`, for which the inhibition is 0.9% (inactive).

For `Cc1ccc(C)c(S(=O)(=O)N2CC(=O)Nc3ccccc32)c1`, the inhibition was 12.1% (inactive).

As for `CC(Oc1ccc(-c2ccccc2)c(F)c1)c1ccn(S(=O)(=O)c2cccc3ccccc23)n1` (stereo not given), the inhibition was 76.9% (active).

For `C=CCn1c(SCC(=O)Nc2nc3ccccc3s2)nnc1-c1ccccc1O`, the inhibition is 56.6% (active).

On to `CCCc1nnc(NC(=O)CN2C(=O)c3ccccc3S2(=O)=O)s1`, for which the inhibition was 9.5% (inactive).

With `CCOC(=O)c1ccc(-c2ccc(C(=O)Nc3cccnc3)o2)cc1`, the inhibition was 14.6% (inactive).

For the molecule `CC(=O)N(CN1C(=O)C2CC=CCC2C1=O)c1cccc(Cl)c1` (stereo not given), the inhibition was 12.2% (inactive).

In the case of `COc1ccc(CC(=O)Nc2ccc3c(c2)CCC3)cc1S(=O)(=O)N1CCOCC1`, the inhibition was 59.8% (active).

As for `CC(C(=O)N1CCOCC1)N1c2cccc3cccc(c23)S1(=O)=O` (stereo not given), the inhibition is -30.6% (inactive).

Regarding `COC(=O)CCNc1ccc2c(c1)OCCO2`, the inhibition was -2.2% (inactive).

In the case of `COc1ccc(-c2nc3ccccc3n2CCC(C)C)cc1OC`, the inhibition was 59.6% (active).

Consider `Brc1cccc(-c2nnc3n2CCC3)c1`, for which the inhibition is -21.9% (inactive).

Regarding `CCSc1nnc(-c2cc3c(s2)-c2ccccc2CC3)o1`, the inhibition is -16.8% (inactive).

For `CC1(C)CC(=O)C2=C(C1)N=C1SCCC(=O)N1C2c1ccc(C(F)(F)F)cc1` (stereo not given), the inhibition was -19.2% (inactive).

With `Cc1nnc(C)n1/N=C/c1ccc(C(C)C)cc1`, the inhibition is 8.3% (inactive).

On to `NS(=O)(=O)c1ccc(CCNC(=O)Nc2ccc(Cl)cc2)cc1`, for which the inhibition is 30.4% (inactive).

As for `O=c1c2ccccc2nnn1CSc1nnnn1-c1ccccc1`, the inhibition was -35.7% (inactive).

`O=C1Nc2cc(Cl)c(Cl)cc2N(O)N1c1cc(Cl)cc(Cl)c1`: the inhibition is 89.3% (active).

For the molecule `CCOC(=O)N1CCN(C(=O)c2ccc3c(c2)N(Cc2ccc(C)cc2)CCS3)CC1`, the inhibition was 32.3% (inactive).

On to `COc1cccc(N(CC(=O)Nc2cccc(N(C)S(C)(=O)=O)c2)S(C)(=O)=O)c1`, for which the inhibition is 57.7% (active).

As to `Cc1ccc(-n2c(=O)cc(N3CCN(Cc4ccccc4)CC3)[nH]c2=O)cc1`, the inhibition is 22.1% (inactive).

With `COc1ccc(OC)c2c1sc(=NC(=O)CN1C(=O)CCC1=O)n2C`, the inhibition was 2.3% (inactive).

In the case of `O=C(OC1CCCCC1=O)c1cccc(S(=O)(=O)NCc2ccccc2)c1` (stereo not given), the inhibition is 43.1% (inactive).

As usually defined, the inhibition is the change of the read-out against control, counted positive when it falls.
